17 molecules from PubChem BioAssay can be followed below.

SMILES strings stand for the structures. Calls of active or inactive are those of the source. The rule behind the calls is not given here.

The target in the experiment is Pantothenate synthetase (Mycobacterium tuberculosis (strain ATCC 25618 / H37Rv)) (UniProt P9WIL5). In words: Recombinant Mtb pantothenate synthetase (PanC) inhibitors, coupled enzyme, confirmatory (AID 375).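 Note: 0% = full reaction with vehicle and 100% = no enzyme background.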 The following applies: coupled enzyme assay; at 10 µM, stronger effect = higher value.
Chain of Pantothenate synthetase (Mycobacterium tuberculosis (strain ATCC 25618 / H37Rv)) (P9WIL5 whole entry, looked up): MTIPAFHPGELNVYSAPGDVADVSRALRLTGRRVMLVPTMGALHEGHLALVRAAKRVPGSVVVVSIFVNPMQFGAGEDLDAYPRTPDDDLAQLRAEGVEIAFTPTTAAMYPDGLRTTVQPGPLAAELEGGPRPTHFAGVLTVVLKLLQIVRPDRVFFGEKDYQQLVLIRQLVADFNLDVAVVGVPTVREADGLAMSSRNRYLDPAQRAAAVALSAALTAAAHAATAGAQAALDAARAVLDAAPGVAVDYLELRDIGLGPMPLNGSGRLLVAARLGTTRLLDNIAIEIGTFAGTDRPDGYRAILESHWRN
As usually defined, the inhibition is the change of the read-out against control, counted positive when it falls. Take `COc1ccccc1CNC(=O)N[C@@H](Cc1ccccc1)C(=O)O`: the inhibition is 6% (inactive). The result for `CCc1nnc(NC(=O)c2cc3ccccc3oc2=O)s1` reads 2% (inactive); that for `CCOC(=O)N1CCN(S(=O)(=O)c2ccc(Br)s2)CC1`, 11% (inactive); that for `O=C(CCCCn1c(=O)c2ccccc2n(Cc2ccc(Cl)cc2)c1=O)NCc1ccco1`, 0% (inactive). Under `CSc1c(C#N)c(N)c(C#N)c2c1COC(C)(C)C2` stands 0% (inactive).

For `CC(NC(=O)NC12CC3CC(CC(C3)C1)C2)C1CCCO1` (configuration not stated), the inhibition is 5% (inactive).

`O=c1cc(CSc2nnc(COc3ccc(Cl)cc3)o2)c2ccccc2[nH]1`: the inhibition is 3% (inactive). Under `C=Cn1nc(C)c2ccccc2c1=O` stands 0% (inactive); under `C[C@@H]1C[C@H]2[C@@H]3CCC4=CC(=O)C=C[C@]4(C)[C@@]3(F)[C@@H](O)C[C@]2(C)[C@@]1(O)C(=O)COP(=O)(O)O`, 5% (inactive). The result for `CCCCn1cnc2c(c1=O)c1nc3ccccc3nc1n2Cc1ccc2c(c1)OCO2` reads 0% (inactive). Under `Cc1ccc(-c2nc3ccccc3[nH]2)s1` stands 0% (inactive). For `COCCn1c(C)cc(C(=O)CSc2nc3ccccc3c(=O)[nH]2)c1C`, the inhibition is 0% (inactive). On to `O=C1c2ccccc2C(=O)N1C/C=C/c1ccccc1`, for which the inhibition was 2% (inactive). The result for `COc1ccc(C(=O)N(CCCO)Cc2cc3c(C)ccc(C)c3[nH]c2=O)cc1OC` reads 0% (inactive); that for `Cc1c(OCC(F)(F)F)ccnc1CS(=O)c1nc2ccccc2[nH]1` (configuration not stated), 6% (inactive). For the molecule `CCc1nccn1S(=O)(=O)c1ccc(C)c(C)c1`, the inhibition is 0% (inactive). The result for `Cc1ccc(N(CC(O)CN2CCCC2)S(=O)(=O)c2ccc(C)cc2)cc1` (configuration not stated) reads 0% (inactive).
